Assay results from ChEMBL document CHEMBL3988442, “University of Dundee, Small-Polar-MMV Screening Library” (2021).
About 13,000 (27%) of roughly 48,000 compounds showed an effect of 50% or more. The list shows a part of the results.

These molecules were tested on Wolbachia pipientis (assay: Anti-Wolbachia Cell-Based Screen). Conditions: 5 µM.
Assay type: functional
Design: scale not given: in the data most compounds retested in dose-response had high values

Point of comparison: `CC(Cc1ccco1)NS(=O)(=O)N1CCCCC1` (stereo not drawn), “Percent Effect” value -4.951%. Against it:
- COC(=O)c1cccc(NS(=O)(=O)c2cnc(NC(C)=O)s2)c1 — higher, 20.99%
- Cc1cc2nc(CO[C@H]3CN(C(=O)C4CC4)C[C@H]3F)[nH]c2cc1C — higher, 14.86%
- COC(=O)NCC(=O)N1CCCCC1c1nc2cc(F)ccc2[nH]1 (stereo not drawn) — lower, -29.13%
- Cc1cc(-c2cc(F)ccc2C(=O)O)nc(C2CCCCN2C(C)C)n1 (stereo not drawn) — higher, 125.8%
- Cc1cc(=O)c(C(=O)N2CCCCC2c2ccc(F)cc2)c[nH]1 (stereo not drawn) — lower, -20.91%
- Cc1cc(-c2ccccc2C(=O)O)nc(C2CCCN(C(C)C)C2)n1 (stereo not drawn) — higher, 128.4%
- COc1ccc(Cl)cc1CCNC(=O)N(C)CC1CCOC1 (stereo not drawn) — higher, 11.56%
- CN(C)CCN1CCc2c(nnn2C)C1COCc1ccccc1.O=C(O)C(F)(F)F.O=C(O)C(F)(F)F (stereo not drawn) — higher, 6.935%
- CN1CCC2(CC1)CN(Cc1ccc(C3CCCCO3)o1)CCCN2C (stereo not drawn) — higher, 6.017%
- CN(C)c1ccc(NC(=O)NCc2cccnc2N(C)C)cn1 — higher, 100.5%
- COc1ncccc1CNC(=O)Nc1ccc(N(C)C)nc1 — higher, 102.4%
- CN(C)c1ccc(NC(=O)NCc2cccs2)cn1 — higher, -3.387%
- Cc1nc(CNC(=O)Nc2ccc(N(C)C)nc2)sc1C — higher, -4.03%
- Cc1nnc(NC(=O)NCc2cccnc2N(C)C)s1 — higher, 4.263%
- CC(CNC(=O)Nc1ccc(N(C)C)nc1)Cn1cccn1 (stereo not drawn) — higher, 10.01%
- O=C(O)C(F)(F)F.O=C(O)C(F)(F)F.O=S(=O)(NCC1OCCc2cn(Cc3ccccn3)nc21)C1CC1 (stereo not drawn) — higher, 3.652%
- CCCN1CCCN(c2ccc(-n3ccc(C)n3)nn2)CC1 — higher, -2.54%
- CC(C)c1cc(NC(=O)CN2CCc3ccccc3C2)on1 — higher, 0.7279%
- CC(C)c1cc(NC(=O)CN2CCc3cncnc3C2)on1 — higher, -4.855%
- Cc1nnc2n1CCN(CC(=O)Nc1cc(C(C)C)no1)C2 — higher, 1.962%
- CC(C)c1cc(NC(=O)CN2CCC(C(N)=O)CC2)on1 — higher, 115.1%
- CNC(=O)C1CCN(CC(=O)Nc2cc(C(C)C)no2)CC1 — higher, 108.1%
- CC(C)c1cc(NC(=O)CN2CCCC(Cn3cncn3)C2)on1 (stereo not drawn) — higher, 3.767%
- O=C1CCC2(CCN(Cc3ccc(F)cc3Cl)CC2)CN1CCO — lower, -18.28%
- CCOc1ccc(CNC(=O)N(C)Cc2ncnn2C)cc1C — higher, 11.45%
- CC(C)c1noc(C2CCCN2C(=O)CN2CCc3ccccc32)n1 (stereo not drawn) — higher, -3.468%
- CN1CCCN(C(=O)c2nc3c(o2)CN(C(=O)c2cccnc2)C3)CC1.O=C(O)C(F)(F)F.O=C(O)C(F)(F)F — higher, -2.795%
- CCCNC(=O)c1nc2c(o1)CN(C(=O)CN(C)C)C2 — higher, 2.652%
- CN1CCCN(C(=O)c2nc3c(o2)CN(S(C)(=O)=O)C3)CC1 — higher, 89.92%
- CN(C)CC(=O)N1Cc2nc(C(=O)NCc3ccccc3)oc2C1 — higher, 4.563%
- CN1CCN(C(=O)c2nc3c(o2)CN(C(=O)c2cccnc2)C3)CC1.O=C(O)C(F)(F)F.O=C(O)C(F)(F)F — higher, 7.797%
- CN(C)CC(=O)N1Cc2nc(C(=O)N3CCCN(C)CC3)oc2C1 — higher, 106%
